Holding throughout (experiment): DAPPL (digital affinity profiling via proximity ligation, sequencing); 10 mM Tris-HCl pH 7.5, 50 mM NaCl, 1 mM DTT, 4% glycerol, room temperature, 30 min; GST-TFs on glutathione beads, 16-mer random dsDNA library, 0.1% formaldehyde crosslink after washing; high values mean tight binding
Conditions in all cases: protein: recombinant; tags: N-terminal GST; dsDNA, one strand shown

One assay addresses T1, FLI1 (Homo sapiens, UniProt Q01543 1-452).
T1 sequence: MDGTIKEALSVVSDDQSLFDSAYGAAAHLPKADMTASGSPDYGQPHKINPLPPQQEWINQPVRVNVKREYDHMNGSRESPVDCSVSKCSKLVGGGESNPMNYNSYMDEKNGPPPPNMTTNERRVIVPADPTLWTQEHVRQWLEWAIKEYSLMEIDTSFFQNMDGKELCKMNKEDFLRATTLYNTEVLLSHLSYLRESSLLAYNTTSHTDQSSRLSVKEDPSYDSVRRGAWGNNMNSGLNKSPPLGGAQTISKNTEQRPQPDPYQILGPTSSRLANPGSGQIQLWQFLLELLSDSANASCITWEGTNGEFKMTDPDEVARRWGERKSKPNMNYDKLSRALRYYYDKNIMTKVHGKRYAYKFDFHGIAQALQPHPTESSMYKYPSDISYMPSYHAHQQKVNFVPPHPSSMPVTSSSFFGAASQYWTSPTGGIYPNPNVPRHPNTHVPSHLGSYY
In a few lines:
(§1)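 Beads coated with glutathione captured GST-fused human transcription factors that had been expressed in yeast, and the factors were then given DNA barcodes and pooled with a tag-only sample. The pools were incubated with 200 nmole of a random double-stranded 16-mer DNA library in Tris/NaCl/DTT/glycerol buffer for 30 min at room temperature, washed, crosslinked with 0.1% formaldehyde and proximity-ligated with BsaI/T4 ligase at 37 °C for 1 h. PCR amplification and Illumina NextSeq500 sequencing came last. Binding signal is each hexamer's read frequency for a factor divided by its frequency for the tag-only sample.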

For another assay, the target named is T2, GABPA (Homo sapiens, UniProt Q06546 1-454).
T2 sequence: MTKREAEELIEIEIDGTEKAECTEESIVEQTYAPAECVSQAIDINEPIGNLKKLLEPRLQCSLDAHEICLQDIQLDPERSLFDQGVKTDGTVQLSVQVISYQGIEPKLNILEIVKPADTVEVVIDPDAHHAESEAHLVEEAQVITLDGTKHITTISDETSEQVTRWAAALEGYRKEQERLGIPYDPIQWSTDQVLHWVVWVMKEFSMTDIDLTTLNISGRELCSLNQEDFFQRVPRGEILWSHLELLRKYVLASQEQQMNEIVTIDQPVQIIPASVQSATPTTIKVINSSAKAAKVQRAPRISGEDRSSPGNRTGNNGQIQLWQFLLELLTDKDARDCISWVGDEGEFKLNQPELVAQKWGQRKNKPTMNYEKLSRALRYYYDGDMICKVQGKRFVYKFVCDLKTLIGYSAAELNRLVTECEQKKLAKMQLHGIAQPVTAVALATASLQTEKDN
Put shortly:
as §1

In a further assay the target is ELF1 (Homo sapiens, UniProt P32519 1-619). In a few lines:
as §1

In a further assay the target is T3, EHF (Homo sapiens, UniProt Q9NZC4 1-300).
T3 sequence: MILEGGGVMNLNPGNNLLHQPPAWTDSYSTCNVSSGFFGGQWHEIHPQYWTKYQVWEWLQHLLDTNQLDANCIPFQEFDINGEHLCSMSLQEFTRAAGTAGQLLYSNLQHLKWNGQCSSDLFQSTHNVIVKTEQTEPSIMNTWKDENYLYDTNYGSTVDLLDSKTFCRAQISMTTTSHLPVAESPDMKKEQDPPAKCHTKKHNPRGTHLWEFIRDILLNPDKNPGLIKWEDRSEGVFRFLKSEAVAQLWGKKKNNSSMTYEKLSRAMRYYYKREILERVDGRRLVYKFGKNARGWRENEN
In a few lines: as §1

The target in the next assay is SPIB (Homo sapiens, UniProt Q01892 1-262). In a few lines:
as §1

The next assay deals with T4, ELK3 (Homo sapiens, UniProt P41970 1-407).
T4 sequence: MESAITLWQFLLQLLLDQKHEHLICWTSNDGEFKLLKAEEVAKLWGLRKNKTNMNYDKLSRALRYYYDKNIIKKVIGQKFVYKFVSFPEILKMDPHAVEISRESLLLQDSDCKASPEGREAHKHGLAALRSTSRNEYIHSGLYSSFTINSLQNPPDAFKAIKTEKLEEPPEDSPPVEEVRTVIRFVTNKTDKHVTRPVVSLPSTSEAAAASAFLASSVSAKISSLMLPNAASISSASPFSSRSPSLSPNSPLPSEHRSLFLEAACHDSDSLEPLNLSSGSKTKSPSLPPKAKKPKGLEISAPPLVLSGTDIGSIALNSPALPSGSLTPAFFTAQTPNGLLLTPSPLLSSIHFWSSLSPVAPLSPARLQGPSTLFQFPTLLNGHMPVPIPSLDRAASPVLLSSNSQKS
In a few lines: as §1

In a further assay the target is ETV5 (Homo sapiens, UniProt P41161 1-510). Put shortly: as §1
Sequence of ETV5 (P41161 whole entry): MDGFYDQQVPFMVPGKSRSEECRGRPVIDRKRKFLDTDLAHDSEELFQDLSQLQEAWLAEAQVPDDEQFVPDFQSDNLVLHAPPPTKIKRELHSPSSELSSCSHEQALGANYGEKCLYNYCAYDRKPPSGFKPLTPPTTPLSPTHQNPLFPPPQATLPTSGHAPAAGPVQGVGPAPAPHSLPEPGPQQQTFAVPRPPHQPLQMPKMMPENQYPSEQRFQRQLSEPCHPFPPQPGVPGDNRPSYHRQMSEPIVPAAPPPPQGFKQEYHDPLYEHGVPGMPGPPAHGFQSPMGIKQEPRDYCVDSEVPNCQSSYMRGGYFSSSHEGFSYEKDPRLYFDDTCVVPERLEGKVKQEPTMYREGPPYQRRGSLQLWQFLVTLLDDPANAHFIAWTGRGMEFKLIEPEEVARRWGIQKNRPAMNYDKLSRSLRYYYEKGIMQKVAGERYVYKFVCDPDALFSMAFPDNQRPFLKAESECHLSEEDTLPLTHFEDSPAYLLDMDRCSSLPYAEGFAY
A further assay deals with T5, SPIC (Homo sapiens, UniProt Q8N5J4 1-248).
T5 sequence: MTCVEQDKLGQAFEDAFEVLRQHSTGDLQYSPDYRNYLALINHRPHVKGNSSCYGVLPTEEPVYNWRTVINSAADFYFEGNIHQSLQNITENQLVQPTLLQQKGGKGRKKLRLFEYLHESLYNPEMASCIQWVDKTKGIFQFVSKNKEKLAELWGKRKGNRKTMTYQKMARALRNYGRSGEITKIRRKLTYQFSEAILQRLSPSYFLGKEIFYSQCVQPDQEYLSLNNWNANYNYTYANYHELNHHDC
In a few lines: as §1

The target in another assay is ELF4 (Homo sapiens, UniProt Q99607 1-663). Put shortly:
as §1

A further assay addresses ETV1 (Homo sapiens, UniProt P50549 1-477). Put shortly: as §1
The next assay deals with T6, ETV3L (Homo sapiens, UniProt Q6ZN32 1-361).
T6 sequence: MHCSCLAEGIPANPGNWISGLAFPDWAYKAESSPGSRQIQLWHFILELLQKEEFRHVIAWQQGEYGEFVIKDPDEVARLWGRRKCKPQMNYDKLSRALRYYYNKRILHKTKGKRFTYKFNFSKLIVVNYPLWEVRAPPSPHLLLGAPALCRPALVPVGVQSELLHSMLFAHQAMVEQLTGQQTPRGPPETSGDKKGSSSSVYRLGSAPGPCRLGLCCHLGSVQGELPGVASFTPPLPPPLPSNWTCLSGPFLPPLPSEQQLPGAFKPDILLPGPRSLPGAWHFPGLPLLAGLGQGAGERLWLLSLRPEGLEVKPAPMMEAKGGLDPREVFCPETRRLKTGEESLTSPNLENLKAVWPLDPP
Put shortly:
as §1

A further assay concerns the target T7, ETV3 (Homo sapiens, UniProt P41162-2 1-143).
T7 sequence: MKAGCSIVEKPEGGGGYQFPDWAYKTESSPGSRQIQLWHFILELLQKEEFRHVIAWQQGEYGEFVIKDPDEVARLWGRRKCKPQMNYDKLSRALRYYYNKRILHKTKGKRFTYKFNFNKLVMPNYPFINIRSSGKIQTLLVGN
In a few lines: as §1

Another assay deals with T8, ERG (Homo sapiens, UniProt P11308 1-479).
T8 sequence: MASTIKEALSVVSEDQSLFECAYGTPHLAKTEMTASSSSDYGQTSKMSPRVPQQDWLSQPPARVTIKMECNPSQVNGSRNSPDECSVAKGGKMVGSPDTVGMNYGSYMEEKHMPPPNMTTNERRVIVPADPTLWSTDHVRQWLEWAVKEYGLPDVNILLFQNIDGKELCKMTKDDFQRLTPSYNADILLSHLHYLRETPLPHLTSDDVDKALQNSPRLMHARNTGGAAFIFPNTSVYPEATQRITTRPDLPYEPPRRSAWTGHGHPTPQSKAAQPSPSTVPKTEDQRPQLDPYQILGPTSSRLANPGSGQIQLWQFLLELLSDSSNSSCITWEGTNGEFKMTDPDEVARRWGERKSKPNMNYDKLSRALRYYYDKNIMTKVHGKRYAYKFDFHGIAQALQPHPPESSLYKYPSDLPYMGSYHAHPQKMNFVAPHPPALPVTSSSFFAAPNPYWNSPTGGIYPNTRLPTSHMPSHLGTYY
Put shortly:
as §1

The target in a further assay is SPI1 (Homo sapiens, UniProt P17947 1-270). In a few lines: as §1
The target of another assay is T9, FEV (Homo sapiens, UniProt Q99581 1-238).
T9 sequence: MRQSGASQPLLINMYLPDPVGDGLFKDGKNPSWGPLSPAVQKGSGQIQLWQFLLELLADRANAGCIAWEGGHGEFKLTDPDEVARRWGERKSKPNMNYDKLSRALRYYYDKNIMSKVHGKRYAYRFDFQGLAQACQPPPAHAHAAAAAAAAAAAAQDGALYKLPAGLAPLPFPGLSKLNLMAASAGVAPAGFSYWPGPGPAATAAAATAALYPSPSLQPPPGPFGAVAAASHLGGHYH
In a few lines: as §1

In a further assay the target is T10, ERF (Homo sapiens, UniProt P50548 1-548).
T10 sequence: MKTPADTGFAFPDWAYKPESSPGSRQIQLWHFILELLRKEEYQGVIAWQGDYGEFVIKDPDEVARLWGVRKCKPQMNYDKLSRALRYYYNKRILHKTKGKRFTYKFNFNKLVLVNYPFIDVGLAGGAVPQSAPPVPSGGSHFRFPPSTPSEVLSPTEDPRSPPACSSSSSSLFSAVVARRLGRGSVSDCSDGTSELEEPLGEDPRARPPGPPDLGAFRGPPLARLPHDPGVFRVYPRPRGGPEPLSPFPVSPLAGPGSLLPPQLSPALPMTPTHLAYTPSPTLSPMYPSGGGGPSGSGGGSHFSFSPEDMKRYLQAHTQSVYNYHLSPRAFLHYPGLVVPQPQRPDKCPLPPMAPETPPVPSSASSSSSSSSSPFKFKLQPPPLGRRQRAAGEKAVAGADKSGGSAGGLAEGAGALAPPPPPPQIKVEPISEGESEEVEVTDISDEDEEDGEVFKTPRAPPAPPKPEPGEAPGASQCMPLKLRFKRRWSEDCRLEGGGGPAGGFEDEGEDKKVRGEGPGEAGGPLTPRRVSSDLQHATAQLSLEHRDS
In a few lines:
as §1

In a further assay the target is T11, ETS2 (Homo sapiens, UniProt P15036 1-469).
T11 sequence: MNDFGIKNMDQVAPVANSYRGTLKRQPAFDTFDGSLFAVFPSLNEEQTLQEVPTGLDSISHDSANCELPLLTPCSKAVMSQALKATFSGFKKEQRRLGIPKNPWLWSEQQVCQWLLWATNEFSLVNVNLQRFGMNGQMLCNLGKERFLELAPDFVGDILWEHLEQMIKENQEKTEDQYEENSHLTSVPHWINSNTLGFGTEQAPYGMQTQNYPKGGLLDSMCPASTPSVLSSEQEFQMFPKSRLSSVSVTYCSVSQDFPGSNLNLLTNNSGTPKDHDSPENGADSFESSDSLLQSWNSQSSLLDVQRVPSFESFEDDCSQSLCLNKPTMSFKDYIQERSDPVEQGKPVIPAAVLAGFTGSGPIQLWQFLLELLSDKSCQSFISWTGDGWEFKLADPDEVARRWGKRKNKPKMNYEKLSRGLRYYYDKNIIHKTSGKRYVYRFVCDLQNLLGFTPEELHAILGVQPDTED
Put shortly:
as §1

The next assay concerns the target ETV6 (Homo sapiens, UniProt P41212 1-452). In a few lines: as §1

From article PMC7862700, “An all-to-all approach to the identification of sequence-specific readers for epigenetic DNA modifications on cytosine” come the findings set out here.

Sequence of ELF4 (Q99607 whole entry): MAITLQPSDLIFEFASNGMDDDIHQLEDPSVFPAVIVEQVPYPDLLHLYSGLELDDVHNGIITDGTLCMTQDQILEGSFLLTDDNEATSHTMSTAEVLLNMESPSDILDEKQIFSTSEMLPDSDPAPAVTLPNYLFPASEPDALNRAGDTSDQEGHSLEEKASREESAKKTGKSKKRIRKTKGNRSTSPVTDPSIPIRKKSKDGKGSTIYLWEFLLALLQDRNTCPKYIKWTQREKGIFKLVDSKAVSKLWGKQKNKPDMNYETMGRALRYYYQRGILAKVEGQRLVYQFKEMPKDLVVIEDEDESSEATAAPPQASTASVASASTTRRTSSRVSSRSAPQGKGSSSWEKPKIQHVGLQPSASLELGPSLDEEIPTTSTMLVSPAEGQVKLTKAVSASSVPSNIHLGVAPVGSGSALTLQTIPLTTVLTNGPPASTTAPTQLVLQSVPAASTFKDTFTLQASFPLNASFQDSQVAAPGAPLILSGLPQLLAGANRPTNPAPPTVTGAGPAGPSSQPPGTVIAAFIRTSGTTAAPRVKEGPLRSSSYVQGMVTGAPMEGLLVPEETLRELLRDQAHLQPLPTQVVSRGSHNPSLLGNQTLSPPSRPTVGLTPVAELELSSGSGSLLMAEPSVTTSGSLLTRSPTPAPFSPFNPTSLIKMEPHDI
Sequence of ETV1 (P50549 whole entry): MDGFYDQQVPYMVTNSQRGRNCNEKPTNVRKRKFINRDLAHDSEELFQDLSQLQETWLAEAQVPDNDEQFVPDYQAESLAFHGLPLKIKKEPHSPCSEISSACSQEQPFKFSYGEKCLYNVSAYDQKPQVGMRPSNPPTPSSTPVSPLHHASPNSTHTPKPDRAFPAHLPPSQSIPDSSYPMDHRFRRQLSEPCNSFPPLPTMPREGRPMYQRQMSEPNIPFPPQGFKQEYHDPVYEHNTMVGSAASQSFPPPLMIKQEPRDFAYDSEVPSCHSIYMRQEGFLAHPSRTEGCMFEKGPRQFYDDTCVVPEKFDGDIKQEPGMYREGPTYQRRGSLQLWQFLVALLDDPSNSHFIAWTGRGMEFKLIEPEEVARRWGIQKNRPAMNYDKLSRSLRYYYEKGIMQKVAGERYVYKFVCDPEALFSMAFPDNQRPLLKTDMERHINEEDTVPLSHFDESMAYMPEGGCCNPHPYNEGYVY
Sequence of ELF1 (P32519 whole entry): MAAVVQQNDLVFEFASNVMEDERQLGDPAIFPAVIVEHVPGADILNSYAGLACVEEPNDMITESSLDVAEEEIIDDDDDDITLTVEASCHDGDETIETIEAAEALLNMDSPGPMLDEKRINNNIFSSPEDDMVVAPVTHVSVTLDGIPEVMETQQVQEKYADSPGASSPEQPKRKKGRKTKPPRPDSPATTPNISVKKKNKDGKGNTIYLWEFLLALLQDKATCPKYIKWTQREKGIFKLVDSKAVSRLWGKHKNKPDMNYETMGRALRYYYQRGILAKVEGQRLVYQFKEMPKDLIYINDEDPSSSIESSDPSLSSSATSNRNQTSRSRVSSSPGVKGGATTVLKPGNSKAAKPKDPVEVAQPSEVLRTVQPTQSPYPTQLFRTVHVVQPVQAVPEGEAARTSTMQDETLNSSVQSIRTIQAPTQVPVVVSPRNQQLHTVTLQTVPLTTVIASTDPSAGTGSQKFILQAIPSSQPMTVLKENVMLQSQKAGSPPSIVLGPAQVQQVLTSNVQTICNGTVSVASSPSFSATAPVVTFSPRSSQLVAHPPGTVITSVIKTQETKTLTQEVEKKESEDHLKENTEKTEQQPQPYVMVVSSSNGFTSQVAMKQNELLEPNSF
Sequence of SPIB (Q01892 whole entry): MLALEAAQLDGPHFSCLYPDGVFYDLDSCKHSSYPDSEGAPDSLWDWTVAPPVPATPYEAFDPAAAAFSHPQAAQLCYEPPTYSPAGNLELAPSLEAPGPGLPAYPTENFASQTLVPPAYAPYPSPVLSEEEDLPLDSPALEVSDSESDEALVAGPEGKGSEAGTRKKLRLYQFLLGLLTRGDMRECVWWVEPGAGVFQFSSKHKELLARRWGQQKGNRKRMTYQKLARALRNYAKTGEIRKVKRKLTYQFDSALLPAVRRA
Sequence of ETV6 (P41212 whole entry): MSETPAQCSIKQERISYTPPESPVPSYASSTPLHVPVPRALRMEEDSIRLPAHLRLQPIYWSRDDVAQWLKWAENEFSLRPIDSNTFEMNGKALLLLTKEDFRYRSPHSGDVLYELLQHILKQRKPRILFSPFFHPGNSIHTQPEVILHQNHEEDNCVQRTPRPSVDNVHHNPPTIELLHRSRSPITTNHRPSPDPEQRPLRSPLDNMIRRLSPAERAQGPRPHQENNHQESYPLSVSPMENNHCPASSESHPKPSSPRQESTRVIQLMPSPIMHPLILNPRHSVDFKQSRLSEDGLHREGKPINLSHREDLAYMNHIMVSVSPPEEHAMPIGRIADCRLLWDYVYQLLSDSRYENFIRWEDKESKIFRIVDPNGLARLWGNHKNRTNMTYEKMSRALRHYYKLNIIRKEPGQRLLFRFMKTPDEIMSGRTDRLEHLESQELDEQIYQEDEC

In the case of GGACTC, the binding signal in the assay with FLI1 is 1.08 fold enrichment (6-mer frequency, TF over GST control); in the assay with GABPA, 1.07 fold enrichment (6-mer frequency, TF over GST control); with ELF1, 1.09 fold enrichment (6-mer frequency, TF over GST control); with EHF, 1.12 fold enrichment (6-mer frequency, TF over GST control); in the assay with SPIB, 1.05 fold enrichment (6-mer frequency, TF over GST control); with ELK3, 1.04 fold enrichment (6-mer frequency, TF over GST control). For the same sequence, the binding signal with ETV5 was 1.08 fold enrichment (6-mer frequency, TF over GST control); with SPIC it was 1.01 fold enrichment (6-mer frequency, TF over GST control); with ELF4, 1.13 fold enrichment (6-mer frequency, TF over GST control); with ETV1, 1.07 fold enrichment (6-mer frequency, TF over GST control); in the assay with ETV3L it was 1.03 fold enrichment (6-mer frequency, TF over GST control); with ETV3, 1.08 fold enrichment (6-mer frequency, TF over GST control).
As for CGCGAC, the binding signal was 1.08 fold enrichment (6-mer frequency, TF over GST control) with FLI1; 1.09 fold enrichment (6-mer frequency, TF over GST control) with GABPA; 1.04 fold enrichment (6-mer frequency, TF over GST control) with ERG; 1.12 fold enrichment (6-mer frequency, TF over GST control) with ELF1; 1.12 fold enrichment (6-mer frequency, TF over GST control) in the assay with EHF; 1.08 fold enrichment (6-mer frequency, TF over GST control) with SPI1. Also, the binding signal with SPIB was 1.11 fold enrichment (6-mer frequency, TF over GST control); in the assay with FEV, 1.01 fold enrichment (6-mer frequency, TF over GST control); in the assay with ETV5 it was 1.08 fold enrichment (6-mer frequency, TF over GST control); in the assay with SPIC it was 1.31 fold enrichment (6-mer frequency, TF over GST control); with ELF4 it was 1.09 fold enrichment (6-mer frequency, TF over GST control); with ETV1 it was 1.06 fold enrichment (6-mer frequency, TF over GST control). The binding signal with ERF was 1.16 fold enrichment (6-mer frequency, TF over GST control); with ETV3L, 1.04 fold enrichment (6-mer frequency, TF over GST control); with ETS2 it was 1.12 fold enrichment (6-mer frequency, TF over GST control); with ETV3, 1.04 fold enrichment (6-mer frequency, TF over GST control); with ETV6 it was 1.04 fold enrichment (6-mer frequency, TF over GST control).
